High-throughput results (PubChem BioAssay)
Rows were chosen to be rich in hits. Some 2.6% of all compounds tested hit in one or more screens of this group.
Cruzain inh noDet – cruzain (T. cruzi) inhibition without detergent. P25779. purified cruzain, Z-FR-AMC fluorescence, no detergent. Potency, µM, hits mostly inhibitors. 200,000 tested, 2.3% active. AID 1476; also: nearly all actives have a fitted effect of over 40% in size
Target sequence (P25779 123-467 limits assumed): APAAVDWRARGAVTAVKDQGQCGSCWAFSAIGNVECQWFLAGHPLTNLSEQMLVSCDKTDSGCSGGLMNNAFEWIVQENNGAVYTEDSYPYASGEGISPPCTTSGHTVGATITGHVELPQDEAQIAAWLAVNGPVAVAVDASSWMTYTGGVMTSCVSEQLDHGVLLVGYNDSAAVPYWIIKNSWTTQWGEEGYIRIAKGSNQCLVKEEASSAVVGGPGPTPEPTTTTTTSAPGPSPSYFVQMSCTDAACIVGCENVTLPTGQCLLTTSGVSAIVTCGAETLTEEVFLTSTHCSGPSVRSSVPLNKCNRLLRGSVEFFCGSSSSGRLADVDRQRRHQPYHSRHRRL
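Detergent-free condition (0.00005% Triton X-100) in acetate buffer pH 5.5 with DTT. 1.5 nM enzyme and compound were pre-mixed 15 min, then 2 uM Z-FR-AMC substrate added; reaction progress from fluorescence change between first and third reads (60 s).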
Cruzain inh Det – inhibitors of Trypanosoma cruzi cruzain with detergent; P25779; Potency, µM, most hits filed as inhibitors; 200,000 tested, 0.43% active; purified cruzain, Z-FR-AMC fluorescence, 0.01% Triton; also: nearly all actives have a fitted effect of over 40% in size
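Detergent-containing run (0.01% Triton X-100) in acetate buffer pH 5.5 with 5 mM DTT: enzyme at 1.5 nM final, 15 min compound preincubation at room temperature, then 2 uM Z-FR-AMC substrate. Activity taken as 60 s fluorescence increase at 360/450 nm.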
Papain inh – counter-screen for cruzain inhibitors: papain inhibition. shares compounds with Cruzain inh Det. purified papain, Z-FR-AMC fluorescence cleavage. Potency, µM, usual class: inhibitors. 410 tested, 41% active; also: nearly all actives have a fitted effect of over 35% in size
Target sequence (P00784 whole entry, looked up): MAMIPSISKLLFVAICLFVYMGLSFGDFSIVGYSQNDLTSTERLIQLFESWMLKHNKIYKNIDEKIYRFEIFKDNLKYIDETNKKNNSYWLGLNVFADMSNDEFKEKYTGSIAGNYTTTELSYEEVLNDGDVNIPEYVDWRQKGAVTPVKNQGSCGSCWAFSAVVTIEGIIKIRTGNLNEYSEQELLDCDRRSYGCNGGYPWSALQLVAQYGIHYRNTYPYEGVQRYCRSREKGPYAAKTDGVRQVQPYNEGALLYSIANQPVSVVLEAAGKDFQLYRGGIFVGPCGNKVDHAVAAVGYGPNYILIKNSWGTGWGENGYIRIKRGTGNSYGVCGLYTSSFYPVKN
Each line names hits and unclear results; the compound was inactive in the other large screens (follow-up assays come after a bar, where shown); ! = repeats disagree. Calls follow the shape of the dose curve; as a rule, active = well fitted curve in the direction sought with a large enough effect; inconclusive = small, poorly fitted or top-dose-only effect, or another doubt; inactive = no such curve, though single readings can be large; an effect the other way counts as inactive or inconclusive.

CC(C)CCNC(=O)c1cc(Sc2ccc(F)cc2F)nc2ccccc12	none
Cc1ccc(C)c(-c2csc(-c3c(N)c(C(=O)c4ccc5c(c4)OCO5)n4ccccc34)n2)c1	Cruzain inh noDet 3.2µM | Papain inh inactive
COC(=O)c1ccc(-c2nc3ccc(C)cc3o2)cc1	none
CCC(c1nnnn1Cc1ccccc1)N(Cc1ccccc1)Cc1cc2cc(C)ccc2[nH]c1=O (stereo not drawn)	none (no result: Cruzain inh noDet, Cruzain inh Det) | Papain inh inactive
CCOC(=O)c1cnn(-c2ccc(C(=O)Nc3ccc(OC(F)(F)F)cc3)cc2)c1N	none
CC1=c2c(oc3cc(O)c(Nc4c(C)cc(O)cc4O)c(C)c23)=CC(=O)C1=Nc1c(C)cc(O)cc1O	none
CCc1ccc2[nH]c(=O)c(CN(Cc3cccs3)Cc3nnnn3Cc3ccccc3)cc2c1	none (no result: Cruzain inh noDet, Cruzain inh Det) | Papain inh inactive
CCN1C(=O)c2ccccc2Sc2ccc(NC(=O)N3CCN(c4cc(C)ccc4C)CC3)cc21	none
Cn1c(=O)c(-c2cccc(Cl)c2)nc2cncnc21	none
C=CCSc1nnc(CSc2nc3sc4c(c3c(=O)[nH]2)CCCC4)n1-c1ccccc1	none
Cc1cccc(N2CCN(C(=O)c3cn(C4CCCCC4)c(=O)c4c3c3ccccc3n4C)CC2)c1C	none
COc1ccc(/C=C/C(=O)Nc2ccc(-n3nncc3-c3ccc(Br)cc3)cc2)cc1OC	none (no result: Cruzain inh noDet, Cruzain inh Det) | Papain inh inactive
CCC1CCc2nc3sc(C(=O)Nc4ccc(C)cc4)c(N)c3cc2C1 (stereo not drawn)	none
Cc1ccc2[nH]c(=O)c(CN(Cc3cccs3)Cc3nnnn3Cc3ccco3)cc2c1	none (no result: Cruzain inh noDet, Cruzain inh Det) | Papain inh inactive
Cc1sc2ncnc(SCC(=O)c3cccs3)c2c1C	Cruzain inh noDet inconclusive
CCn1c2ccccc2c2cc(NC(=O)c3cc(OC)cc(OC)c3)ccc21	Cruzain inh noDet inconclusive
Cc1ccc(C)c(Cn2c(SCC(=O)N(C)Cc3ccccc3)nc3ccccc32)c1	none
O=C(NCCc1nc2ccccc2n1Cc1ccccc1F)c1ccc(F)cc1	Cruzain inh Det 3.2µM | Papain inh inactive
CC(C)N(CCC(=O)c1ccc2ccccc2c1)Cc1ccccc1	Cruzain inh noDet 7.9µM, Cruzain inh Det 7.9µM | Papain inh inactive
Oc1c(C(c2ccc(F)cc2)N2CCCC2)sc2nc(-c3ccco3)nn12 (stereo not drawn)	none
O=C(CCCCn1c(=O)c2ccccc2n(Cc2ccccc2Cl)c1=O)NCc1ccc2c(c1)OCO2	none
COC(=O)CSc1nc(N)c(C#N)c(-c2ccco2)c1C#N	none
Cc1ccc(C(=O)NCC(c2ccc(Cl)cc2)N2CCCCC2)cc1 (stereo not drawn)	none
Nc1nc(N)c2nc(-c3ccccc3)c(N)nc2n1	Cruzain inh noDet 7.9µM!, Cruzain inh Det 32µM! | Papain inh 22µM
O=C(CSc1nc(-c2ccccc2)no1)N1CCCCC1	none
O=C(NC1CC(=O)N(c2ccc(Cl)cc2)C1)C(=O)c1c[nH]c2ccccc12 (stereo not drawn)	Cruzain inh noDet inconclusive
CCS(=O)(=O)c1cccc(C(=O)N2CCN(c3nc4c(C)ccc(Cl)c4s3)CC2)c1	Cruzain inh noDet inconclusive, Cruzain inh Det 7.9µM | Papain inh inactive
Cc1ccccc1-c1nc(-c2ccc(NC(=O)c3cccs3)cc2)no1	Cruzain inh noDet inconclusive
CCc1ccccc1Nc1nn2c(=O)c3ccc(C(=O)NC(C)c4ccccc4)cc3nc2s1 (stereo not drawn)	Cruzain inh noDet inconclusive
COc1ccc(/C=C/C(=O)Nc2ccc(-n3nncc3-c3ccccc3)cc2)cc1OC	Cruzain inh noDet 16µM, Cruzain inh Det 3.2µM | Papain inh inactive
Cc1ccc(C(=O)Oc2oc(-c3ccco3)nc2C=Nc2ccc(Cl)cc2)cc1	Cruzain inh noDet 13µM, Cruzain inh Det 4µM | Papain inh 14µM
CCc1ccc(Oc2c(C(F)(F)F)oc3c(CN4CCN(C)CC4)c(O)ccc3c2=O)cc1	none
Cc1cccc(Cn2cc(/C=C(/C#N)C(=O)Nc3cccc(Cl)c3)c3ccccc32)c1	Cruzain inh noDet 3.2µM | Papain inh inactive
COc1ccc(-c2cc(C#N)nc(N3CCN(C)CC3)n2)cc1	Cruzain inh noDet 16µM, Cruzain inh Det 25µM | Papain inh inactive
CC(=O)Nc1cc(C(=O)Nc2ccc3c(c2)N(C)C(=O)c2ccccc2S3)ccc1C	none
N#Cc1c(N2CCOCC2)nc(-c2ccco2)c2c1CCCC2	Cruzain inh noDet 10µM, Cruzain inh Det 13µM | Papain inh 5.6µM
CCc1ccccc1NC(=O)Cn1c(C(=O)OC)cc2oc(C)cc21	none
Cc1ccc2[nH]c(=O)c(CN(CCO)Cc3nnnn3Cc3ccco3)cc2c1	none (no result: Cruzain inh noDet, Cruzain inh Det) | Papain inh inactive
O=C(c1ccccc1)c1ccc2nc(-c3ccc(NC(=O)c4ccccc4Br)cc3)[nH]c2c1	none
Cc1ccc(NC(=O)c2ccc(-n3nncc3-c3ccccc3)cc2)cc1	none (no result: Cruzain inh noDet, Cruzain inh Det) | Papain inh inactive
CC(C)(C)C(=O)[C@@H]1[C@@H]2C(=O)N(C3CCCCC3)C(=O)[C@@H]2[C@H]2c3ccccc3C=CN12	Cruzain inh noDet inconclusive
CNC(=O)c1cc2cccc(OC)c2oc1=O	none
CCN(Cc1nc(-c2cccc(C)c2)no1)S(=O)(=O)c1ccc(C)cc1	none
Cc1cnn(C(=S)NCc2ccc(Cl)cc2)c1	none
COc1cccc(NC(=O)CN2C(=O)c3cccc4cccc2c34)c1	none
COc1ccc(-c2nc(CCNC(=O)c3c(F)cccc3Cl)cs2)cc1	none
COc1nc(C#N)nc(N2CCCC2)n1	none (no result: Cruzain inh noDet, Cruzain inh Det) | Papain inh 4µM
O=C1NN(c2ccc(Cl)c(Cl)c2)C(=O)/C1=C/c1cccc(OC(=O)c2cccs2)c1	Cruzain inh Det 20µM | Papain inh 18µM
COc1ccc(CNc2nc(-c3ccccc3CN(C)C)nc3ccccc23)c(OC)c1	none
CNC(=O)C1CCC(Cn2c(=O)c3sccc3n(CC(=O)N3CCC(C)CC3)c2=O)CC1 (stereo not drawn)	none
Cc1nc2c(c(C)c1CCC(=O)Nc1ccc(F)cc1)c(=O)n(C)c(=O)n2C	none
O=C(Nc1nc(-c2ccc(S(=O)(=O)N3CCCCCC3)cc2)cs1)c1cccs1	Cruzain inh noDet 3.2µM | Papain inh inactive
Cc1cc(=O)oc2cc(OCC(=O)N3CCOCC3)ccc12	Cruzain inh Det 8.9µM | Papain inh 14µM
CCOc1nc(C#N)nc(N2CCCCC2)n1	Cruzain inh noDet 0.5µM, Cruzain inh Det 0.56µM | Papain inh 2.2µM
Cc1ccc(NC(=O)CSc2ncc(S(=O)(=O)c3ccc(C(C)C)cc3)c(=O)[nH]2)cc1C	none
CCc1ccc(-n2c(=O)c3cccnc3n2CC(=O)Nc2cc(OC)ccc2OC)cc1	none
CCOc1ccc(-c2csc(NC(=O)c3ccc(S(=O)(=O)N4CCc5ccccc5C4)cc3)n2)cc1	Cruzain inh noDet 4µM | Papain inh inactive
CC1(C)Cc2c(C#N)c(N3CCN(C(=O)c4ccccc4)CC3)nc(-c3ccco3)c2CS1	Cruzain inh noDet 25µM, Cruzain inh Det 28µM | Papain inh 7.9µM
CCOc1ccc(C(=O)Nc2ccc(-n3nncc3-c3ccccc3)cc2)cc1OCC	none
N#CCOc1nc(N2CCCC2)nc(N2CCCC2)n1	none
CC1CCN(S(=O)(=O)c2cn(CC(=O)Nc3cccc(C(F)(F)F)c3)c(=O)c3ccccc23)CC1	Cruzain inh noDet inconclusive
O=C(CSc1nnc2[nH]c(=O)cc(-c3ccccc3)n12)Nc1ccc(OC(F)(F)F)cc1	none
c1ccc2c(Nc3nc(N4CCOCC4)c4ccccc4n3)cccc2c1	none
COc1cc2c(cc1OC)C(COc1ccc3c(C)cc(=O)oc3c1)N(C(=O)Cc1ccc(F)cc1)CC2 (stereo not drawn)	none
